Assay results taken from paper PMC5540273 (PLoS ONE, 2017).

What was measured:
Settings in all cases: concentration: 1 μM, replicates: in singlicate; n = 1
RIOK1 = tested on: RIOK1
RIOK2 = tested on: RIOK2
RIOK3 = tested on: RIOK3
RIPK1 = tested on: RIPK1
RIPK2 = tested on: RIPK2
RIPK4 = tested on: RIPK4
RIPK5 = tested on: RIPK5
ROCK1 = tested on: ROCK1
ROCK2 = tested on: ROCK2
ROS1 = tested on: ROS1
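Note: KINOMEscan kinase panel screen.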

SMILES | %Inh (RIOK1) [%] | %Inh (RIOK2) [%] | %Inh (RIOK3) [%] | %Inh (RIPK1) [%] | %Inh (RIPK2) [%] | %Inh (RIPK4) [%] | %Inh (RIPK5) [%] | %Inh (ROCK1) [%] | %Inh (ROCK2) [%] | %Inh (ROS1) [%]
O=C(O)C(F)(F)F.O=c1[nH]ccc2nc(N[C@@H]3CCNC3)nc(Nc3ccc4c(c3)S(=O)(=O)CC4)c12 [GSK2181306] | 98.9 | 60 | 92.9 | 0 | 9 | 96 | 94.4 | 99.7 | 99.7 | 29
Cc1ccc(-c2ccc3occ(-c4ccc(S(C)=O)cc4)c3c2)nn1 (centres unmarked) | 0 | 10 | 0 | 0 | 0 | 0 | 0 | 6 | 0 | 0
Fc1cc(Cl)ccc1Nc1ccnc2cc(-c3ccc(CN4CCOCC4)o3)ccc12 [GW560109] | 30 | 0 | 0 | 0 | 94.4 | 0 | 0 | 5 | 46 | 0
CC(C)c1nc(-c2ccc(F)c(NS(=O)(=O)c3c(F)cccc3F)c2)c(-c2ccnc(Nc3ccc(N4CCOCC4)nc3)n2)s1 [GSK1804250] | 30 | 13 | 84 | 0 | 97.6 | 0 | 19 | 12 | 2 | 17
Cc1ccc(Nc2ccnc(Nc3ccc(C)c(F)c3)n2)cc1O.Cl [GW582868] | 19 | 2 | 4 | 1 | 55 | 13 | 0 | 22 | 16 | 33
COc1cccc(C2=C(Nc3cccc(O)c3)C(=O)NC2=O)c1 [SB-390771] | 49 | 0 | 17 | 0 | 18 | 22 | 3 | 3 | 5 | 0
c1ccc(Oc2ccc(Nc3ccnc4cc(-c5ccc(CN6CCCCC6)o5)ccc34)cc2)nc1 [GW567143] | 3 | 13 | 0 | 0 | 96.3 | 0 | 0 | 19 | 0 | 0
Cl.O=C(Nc1ccc(Oc2ccc3[nH]c(NC(=O)c4ccco4)nc3c2)cc1)Nc1cc(C(F)(F)F)ccc1F [GW683134] | 1 | 7 | 0 | 86 | 43 | 6 | 0 | 78 | 23 | 3
CC(=O)Nc1cn2nc(Oc3cccc(NC(=O)c4cccc(C(F)(F)F)c4)c3)ccc2n1 | 0 | 0 | 39 | 0 | 67 | 0 | 0 | 0 | 0 | 0
COC(=O)Nc1nc2ccc(Oc3ccc(NC(=O)Nc4cc(C(F)(F)F)ccc4F)cc3)cc2[nH]1.Cl [GW654607] | 2 | 0 | 21 | 74 | 81 | 18 | 0 | 43 | 16 | 6
N#Cc1cnc2cc(-c3cnc(CNCCN4CCOCC4)s3)ccc2c1Nc1ccc(Oc2ccccc2)cc1 [GW664114] | 15 | 0 | 29 | 0 | 26 | 21 | 81 | 0 | 2 | 0
CN(C)CCOc1ccc(-c2cc(-c3ccc(Cl)c(O)c3)c(-c3ccncc3)[nH]2)cc1.Cl.Cl [SB-684387] | 0 | 32 | 0 | 36 | 88 | 7 | 13 | 99.2 | 98.9 | 10
N#CC1(c2cccc(C(=O)Nc3cccc(Oc4ccc5nc(NC(=O)C6CC6)sc5n4)c3)c2)CC1 | 0 | 0 | 0 | 15 | 55 | 0 | 0 | 0 | 0 | 1
Cl.Cl.NC(CNC(=O)c1cc(Br)c(-c2ccnc3[nH]ccc23)s1)c1ccccc1 (centres unmarked) [GSK1322949] | 100 | 88 | 98 | 21 | 0 | 34 | 18 | 99.6 | 99.9 | 51
CCOc1nccc(-c2c(-c3ccc(F)cc3)ncn2C2CCNCC2)n1 [SB-249175] | 44 | 24 | 42 | 23 | 31 | 53 | 8 | 53 | 19 | 11
CN(c1ccc(NC(=O)N2CCN(CCCN3CCOCC3)CC2)cc1)c1ccnc(Nc2ccc(CS(C)(=O)=O)cc2)n1.Cl [GW830899] | 80 | 0 | 82 | 4 | 17 | 100 | 0 | 0 | 0 | 5

SMILES | %Inh (RIOK1) [%] | %Inh (RIOK2) [%] | %Inh (RIOK3) [%] | %Inh (RIPK1) [%] | %Inh (RIPK2) [%] | %Inh (RIPK4) [%] | %Inh (RIPK5) [%] | %Inh (ROCK1) [%] | %Inh (ROCK2) [%] | %Inh (ROS1) [%]
CN(c1ccc2c(c1)nc(NCc1ccccc1)n2C)c1ccnc(Nc2ccc(CS(C)(=O)=O)cc2)n1.Cl [GW811603] | 50 | 0 | 44 | 100 | 0 | 49 | 24 | 20 | 47 | 57
CCNc1nccc(-c2c(-c3ccc(F)cc3)ncn2C2CCN(C)CC2)n1 | 10 | 0 | 29 | 8 | 36 | 0 | 0 | 0 | 0 | 0
Cc1cccc(Nc2nc(N[C@H]3CCCC[C@H]3N)ncc2C(N)=O)c1.Cl [GSK986310] | 48 | 42 | 42 | 7 | 2 | 68 | 17 | 85 | 82 | 62
Nc1ncnc2scc(-c3ccc(NC(=O)Cc4cc(F)ccc4F)cc3)c12.O=C(O)C(F)(F)F [SB-731254-M] | 0 | 13 | 1 | 0 | 23 | 20 | 53 | 0 | 0 | 17
Cc1ccc(NC(=O)c2cccc(N3CCCCC3)c2)cc1-c1ccc(C(=O)NCC2CC2)cc1 [GSK1917008] | 34 | 15 | 0 | 13 | 6 | 29 | 0 | 2 | 0 | 6
COc1cc(Nc2nccc(N3CCC(NC(=O)Nc4ccc5c(c4)OCO5)C3)n2)cc(OC)c1OC (centres unmarked) [GSK1379766] | 79 | 0 | 81 | 0 | 19 | 62 | 0 | 25 | 44 | 36
O=C1NC(=O)C(c2ccccc2Cl)=C1Nc1cccc(Cl)c1 [SB-342409] | 4 | 0 | 0 | 4 | 100 | 21 | 14 | 0 | 0 | 0
Cc1ccc(NC(=O)c2ccc(Cl)c(Cl)c2)cc1-c1ccc(C(=O)Nc2ccncc2)cc1 [GSK1398460] | 50 | 0 | 53 | 23 | 11 | 6 | 4 | 0 | 0 | 20
Cc1ccccc1CC(=O)N1CCc2cc(-c3cn(C)c4ncnc(N)c34)ccc21 [GSK2603346] | 8 | 31 | 100 | 100 | 63 | 0 | 69 | 10 | 14 | 2
O=C(Nc1c(F)cccc1F)c1cc(C(=O)c2ccccc2F)c[nH]1 [GSK1326180] | 11 | 4 | 6 | 0 | 0 | 0 | 0 | 0 | 9 | 0
CC(C)c1nc(-c2cccc(NS(=O)(=O)c3c(F)cccc3F)c2)c(-c2ccnc(Nc3ccc(N4CCOCC4)nc3)n2)s1.Cl [GSK1723980] | 25 | 0 | 2 | 0 | 97.7 | 2 | 81 | 6 | 0 | 0
COc1cccc(NC(=O)NCCNc2ccnc(Nc3ccc(F)cc3)n2)c1 [GSK1379879] | 31 | 0 | 13 | 13 | 0 | 23 | 0 | 6 | 15 | 0
CNc1nccc(-c2ccc3c(N)n[nH]c3c2)n1 [GSK2206003] | 98.2 | 85 | 82 | 8 | 0 | 41 | 0 | 52 | 62 | 22
Nc1ncc(-c2ccc3nccc(-c4ccncc4)c3c2)cc1S(=O)(=O)N1CCCCC1 [GSK1693850] | 30 | 89 | 41 | 31 | 22 | 5 | 25 | 11 | 13 | 43
Cc1ccc(O)cc1Nc1ccnc2ccc(C(C)(C)C)cc12 [GW856805] | 15 | 0 | 11 | 16 | 79 | 41 | 22 | 51 | 39 | 28
CS(=O)(=O)c1cccc(CNc2nc(Nc3ccc4c(c3)CCC(=O)N4)ncc2C(F)(F)F)c1 | 62 | 0 | 59 | 0 | 2 | 17 | 0 | 0 | 0 | 31
